Reference: PubChem BioAssay (NCATS)
Records with an inconclusive call do not appear. Active and inactive are the calls of the source. Unless noted, the call rests on the fitted dose curve; in most records, active means well fitted curve in the direction sought with a large enough effect; inconclusive means small, poorly fitted or top-dose-only effect, or another doubt; inactive means no such curve, though single readings can be large; an effect the other way counts as inactive or inconclusive.

Legend:
[1] = Cytometric Cell-Based qHTS for Inhibitors of the mTORC1 Signaling Pathway in MEF (Tsc2-/-, p53-/-) Cells (AID 2660);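 further: percent of cells above a phospho-rpS6 to PI ratio cutoff in each well; series mostly up to about 38 µM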
Summary of the method: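 Tsc2-/-, p53-/- MEFs (empty vector) exposed to compound 24 h at 37 C, fixed, stained with Alexa-488 anti-phospho-rpS6 Ser235/236 and propidium iodide. Acumen laser scanning; phospho-S6/PI ratio thresholded against 7.5 nM rapamycin, reported as % positive cells.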

[2] = High Content Imaging Cell-Based qHTS for Inhibitors of the mTORC1 Signaling Pathway in MEF (Tsc2-/-, p53-/-) Cells (AID 2666);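 further: percent of cells scored positive for phospho-rpS6 Ser235/236 immunostaining by imaging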
Summary of the method: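 Read-out: % positive cells per well, with thresholds from highest- and lowest-signal wells, based on phospho-rpS6 (Ser235/236) intensity normalized to Hoechst nuclear stain. Cells: Tsc2-/-, p53-/- MEFs carrying empty vector; compound 24 hrs, 37 degree Celsius.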

[3] = High Content Imaging Cell-Based qHTS for Inhibitors of the mTORC1 Signaling Pathway in MEF Cells (AID 2667);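 further: Tsc2-/- p53-/- MEFs stably re-expressing wild-type Tsc2 exposed 24 h; series mostly up to about 38 µM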
Summary of the method: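 MEF (Tsc2-/-, p53-/-, WT Tsc2 re-expressed); cpd 24 h, 37 °C; PFA fix; Alexa-488 anti-p-rpS6 Ser235/236, PI, Hoechst; IN Cell imaging; Hoechst/Alexa-488 intensity ratio; % active cells, thresholds set from rapamycin and DMSO wells.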

[4] = Cytometry Cell-Based qHTS for Inhibitors of the mTORC1 Signaling Pathway in MEF cells (AID 2668);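 further: Tsc2-/- p53-/- mouse embryonic fibroblasts stably re-expressing wild-type Tsc2; percent cells positive for phospho-rpS6 Ser235/236 relative to propidium iodide stain; series mostly up to about 38 µM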
Summary of the method: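 MEFs (Tsc2-/-, p53-/- stably expressing WT Tsc2) treated 24 h at 37 degree Celsius, fixed, stained with Alexa-488 anti-phospho-rpS6 Ser235/236 and propidium iodide; Acumen laser scanning. Reported as % positive cells, phospho-S6 normalized to PI.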

[5] = Validation screen for inhibitors of Lassa infection (AID 463096; calls by dose curve)
[6] = molecular target: Ubiquitin carboxyl-terminal hydrolase 2 (Homo sapiens) (UniProt O75604); experiment: qHTS Validation Assay for Inhibitors of Ubiquitin-specific Protease USP2a Using CHOP2 as the Reporter (AID 463106)
Sequence of Ubiquitin carboxyl-terminal hydrolase 2 (Homo sapiens) (O75604 whole entry, looked up): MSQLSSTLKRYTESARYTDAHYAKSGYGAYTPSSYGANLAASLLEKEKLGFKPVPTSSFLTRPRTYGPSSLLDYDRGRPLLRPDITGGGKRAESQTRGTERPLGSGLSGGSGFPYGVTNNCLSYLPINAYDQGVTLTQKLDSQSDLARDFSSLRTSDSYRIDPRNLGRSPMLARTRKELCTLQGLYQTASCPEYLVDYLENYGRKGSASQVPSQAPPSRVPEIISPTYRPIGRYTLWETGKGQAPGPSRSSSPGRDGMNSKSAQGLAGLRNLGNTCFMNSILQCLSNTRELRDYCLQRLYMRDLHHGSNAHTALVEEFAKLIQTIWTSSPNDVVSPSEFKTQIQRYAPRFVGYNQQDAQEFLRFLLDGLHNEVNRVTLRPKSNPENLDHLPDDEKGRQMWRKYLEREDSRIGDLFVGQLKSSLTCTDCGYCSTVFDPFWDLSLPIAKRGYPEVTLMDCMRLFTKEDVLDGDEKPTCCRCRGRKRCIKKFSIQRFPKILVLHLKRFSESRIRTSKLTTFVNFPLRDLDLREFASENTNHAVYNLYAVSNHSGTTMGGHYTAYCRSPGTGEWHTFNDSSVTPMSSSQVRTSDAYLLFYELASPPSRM
Summary of the method: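 USP2 core (10nM final) was preincubated with compound for 30min at RT in 20mM Tris-HCl pH 8.0, 2mM CaCl2, 2mM beta-mercaptoethanol, 0.05% CHAPS. Ub-CHOP2 and reporter substrate (25nM each) were added, and fluorescence (Ex 485/Em 531nm) was read after 60min.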

[7] = molecular target: DNA polymerase III PolC-type (Bacillus subtilis (strain 168)) (UniProt P13267); experiment: qHTS Validation Assay for the Inhibitors of DNA Replication in Gram-Positive Bacteria (AID 485295);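 further: PicoGreen fluorescence of double-stranded DNA made on primed circular M13 template; series mostly up to about 57 µM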
Sequence of DNA polymerase III PolC-type (Bacillus subtilis (strain 168)) (P13267 whole entry, looked up): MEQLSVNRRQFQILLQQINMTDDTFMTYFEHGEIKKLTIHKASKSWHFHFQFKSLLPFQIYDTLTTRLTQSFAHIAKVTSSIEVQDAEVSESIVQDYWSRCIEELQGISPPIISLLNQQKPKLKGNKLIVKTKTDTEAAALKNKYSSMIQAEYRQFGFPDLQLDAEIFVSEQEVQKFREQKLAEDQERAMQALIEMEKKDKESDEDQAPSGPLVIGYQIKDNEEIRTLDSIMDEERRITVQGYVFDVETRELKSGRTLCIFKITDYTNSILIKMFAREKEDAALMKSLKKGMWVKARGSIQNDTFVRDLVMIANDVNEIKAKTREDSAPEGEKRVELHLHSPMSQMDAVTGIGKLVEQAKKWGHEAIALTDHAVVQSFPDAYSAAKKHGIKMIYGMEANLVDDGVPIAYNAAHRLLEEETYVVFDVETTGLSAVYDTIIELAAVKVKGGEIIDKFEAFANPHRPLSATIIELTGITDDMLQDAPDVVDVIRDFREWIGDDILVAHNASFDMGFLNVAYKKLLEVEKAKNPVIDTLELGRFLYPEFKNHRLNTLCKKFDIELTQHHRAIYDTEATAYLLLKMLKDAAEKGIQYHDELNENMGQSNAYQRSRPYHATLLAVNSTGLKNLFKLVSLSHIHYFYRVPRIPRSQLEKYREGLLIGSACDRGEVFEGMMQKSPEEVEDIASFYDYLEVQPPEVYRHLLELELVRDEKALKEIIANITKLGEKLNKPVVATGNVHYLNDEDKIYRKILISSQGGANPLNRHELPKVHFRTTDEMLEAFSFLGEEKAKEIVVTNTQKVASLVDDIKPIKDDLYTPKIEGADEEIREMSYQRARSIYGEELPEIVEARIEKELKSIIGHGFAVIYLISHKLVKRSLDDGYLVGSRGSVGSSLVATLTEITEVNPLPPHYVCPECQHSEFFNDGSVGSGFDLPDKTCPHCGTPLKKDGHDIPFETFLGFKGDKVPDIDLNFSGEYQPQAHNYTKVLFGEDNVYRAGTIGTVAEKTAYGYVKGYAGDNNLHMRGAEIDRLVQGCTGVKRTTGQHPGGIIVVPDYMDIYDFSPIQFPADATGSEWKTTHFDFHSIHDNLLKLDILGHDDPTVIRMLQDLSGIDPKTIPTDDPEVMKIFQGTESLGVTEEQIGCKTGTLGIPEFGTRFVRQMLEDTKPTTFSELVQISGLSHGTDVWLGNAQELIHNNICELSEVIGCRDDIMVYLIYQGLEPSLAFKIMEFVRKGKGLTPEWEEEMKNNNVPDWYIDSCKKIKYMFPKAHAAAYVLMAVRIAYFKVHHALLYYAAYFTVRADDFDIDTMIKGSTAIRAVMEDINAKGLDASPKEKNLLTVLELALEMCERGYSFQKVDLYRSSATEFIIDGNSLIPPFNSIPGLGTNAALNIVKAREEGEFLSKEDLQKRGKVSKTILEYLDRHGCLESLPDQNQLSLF
Summary of the method: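 Reconstituted B. subtilis Pol III holoenzyme (PolC, beta clamp, SSB, primase) preincubated with compound, then M13Gori single-stranded circular template with dNTPs/NTPs added; room temperature reaction. Stopped with EDTA/PicoGreen; dsDNA fluorescence read, EDTA as full-inhibition control.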

[8] = molecular target: Tumor susceptibility gene 101 protein (Homo sapiens) (UniProt Q99816); experiment: qHTS Validation Assay for Iinhibitors of HIV-1 Budding by Blocking the Interaction of PTAP/TSG101 (AID 485342; calls by dose curve)
Sequence of Tumor susceptibility gene 101 protein (Homo sapiens) (Q99816 whole entry, looked up, the tested form may be a part): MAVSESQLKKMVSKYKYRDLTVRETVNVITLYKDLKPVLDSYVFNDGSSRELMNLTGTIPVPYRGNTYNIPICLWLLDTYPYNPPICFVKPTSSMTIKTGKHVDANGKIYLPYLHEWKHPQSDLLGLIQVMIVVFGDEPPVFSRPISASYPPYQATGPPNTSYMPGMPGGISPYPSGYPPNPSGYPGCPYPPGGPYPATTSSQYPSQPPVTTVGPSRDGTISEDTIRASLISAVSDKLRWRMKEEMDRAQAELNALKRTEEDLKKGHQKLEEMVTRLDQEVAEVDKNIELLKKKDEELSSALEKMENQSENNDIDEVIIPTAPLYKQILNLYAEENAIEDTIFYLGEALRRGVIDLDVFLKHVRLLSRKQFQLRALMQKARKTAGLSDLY
Summary of the method: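 Tsg101 binding domain (10 uM) with FITC-labeled PTAP peptide (50 nM) in HEPES pH 7.5 buffer, 20 min at r.t. with compounds. Binding measured by fluorescence polarization.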

[9] = qHTS Validation Assay to Find Inhibitors of Chronic Active B-Cell Receptor Signaling (AID 485345; active means well fitted curve in the direction sought with a large enough effect in the main read-out, with a control signal flat, not every such curve was filed as active)
Summary of the method: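 TMD8 ABC-DLBCL cells with dox-inducible green luciferase–IκBα fusion and red native luciferase; compounds 46 uM–3 nM, 4 h at 37C with doxycycline in 0.5% FBS IMDM. Green/red ratio normalized to basal and 10 uM MG-132.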

[10] = molecular target: Beta-2 adrenergic receptor (Homo sapiens) (UniProt P07550); experiment: qHTS validation assay of beta-arrestin-biased ligands of beta2-adrenergic receptor (AID 485366)
Sequence of Beta-2 adrenergic receptor (Homo sapiens) (P07550 whole entry, looked up): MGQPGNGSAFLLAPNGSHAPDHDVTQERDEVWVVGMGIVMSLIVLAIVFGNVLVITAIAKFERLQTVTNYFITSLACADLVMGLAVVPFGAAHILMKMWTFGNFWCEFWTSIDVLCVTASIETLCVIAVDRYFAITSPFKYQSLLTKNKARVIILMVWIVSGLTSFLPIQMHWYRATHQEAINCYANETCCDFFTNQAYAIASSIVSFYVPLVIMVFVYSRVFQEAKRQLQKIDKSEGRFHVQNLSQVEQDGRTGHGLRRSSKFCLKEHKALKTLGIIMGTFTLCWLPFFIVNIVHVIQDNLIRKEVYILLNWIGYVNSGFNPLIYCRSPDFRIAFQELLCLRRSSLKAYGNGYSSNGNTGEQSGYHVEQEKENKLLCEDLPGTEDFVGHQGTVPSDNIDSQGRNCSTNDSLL
Summary of the method: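 Tango cells expressing recombinant beta2-AR and beta-arrestin with tTA-driven luciferase, in DMEM with 1% FBS. Compounds were titrated up to 46 microM for 18 hr at 37 degrees C. Luminescence was read 15 min after substrate; curves were fitted and class-assigned.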

[11] = molecular target: ATP-dependent 6-phosphofructokinase (Trypanosoma brucei brucei) (UniProt O15648); experiment: qHTS Validation Assay to Find Inhibitors of T. brucei phosphofructokinase (AID 485368); further: potency means the concentration at half of the fitted maximal effect
Sequence of ATP-dependent 6-phosphofructokinase (Trypanosoma brucei brucei) (O15648 whole entry, looked up): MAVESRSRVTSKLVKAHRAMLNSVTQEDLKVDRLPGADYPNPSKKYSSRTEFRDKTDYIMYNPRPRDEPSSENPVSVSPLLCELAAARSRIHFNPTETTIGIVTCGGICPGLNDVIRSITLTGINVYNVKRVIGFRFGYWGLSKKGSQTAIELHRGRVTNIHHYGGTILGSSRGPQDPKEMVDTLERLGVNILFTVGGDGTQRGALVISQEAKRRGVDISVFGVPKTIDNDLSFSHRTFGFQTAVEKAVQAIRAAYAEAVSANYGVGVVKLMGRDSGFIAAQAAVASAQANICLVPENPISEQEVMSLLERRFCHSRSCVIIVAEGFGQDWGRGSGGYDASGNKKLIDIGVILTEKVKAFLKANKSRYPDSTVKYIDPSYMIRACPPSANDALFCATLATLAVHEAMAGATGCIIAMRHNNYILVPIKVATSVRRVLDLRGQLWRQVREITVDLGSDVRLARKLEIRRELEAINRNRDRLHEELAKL
Summary of the method: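 Activity was read as ADP production by luminescence (ADP-Glo) after 45 min at room temperature. The enzyme was 1.25nM PFK in 0.1M TEA pH 8.0 with 0.5 mM F6P, 0.1mM ATP and 5 mM MgCl2. Compounds were titrated up to 57 uM and % activity normalized to no-enzyme and full-enzyme controls.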

[12] = Quantitative high throughput screen for delayed death inhibitors of the malarial parasite plastid, 96 hour incubation (AID 488745); further: series mostly up to about 29 µM; nearly all actives have a fitted effect of over 70% in size
Summary of the method: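 P. falciparum carrying an integrated firefly luciferase reporter, grown in erythrocytes (2% hematocrit, 0.1% parasitemia final) in RPMI 1640/0.5% Albumax, was exposed to compound for 96 h (two generations) at 37 C, 5% CO2. Luminescence decrease indicated growth inhibition.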

[13] = Quantitative high throughput screen for delayed death inhibitors of the malarial parasite plastid, 48 hour incubation (AID 488752); further: nearly all actives have a fitted effect of over 65% in size
Summary of the method: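 Erythrocytes infected with P. falciparum carrying an integrated firefly luciferase reporter (2% hematocrit, 0.1% parasitemia final) were exposed to compounds in RPMI 1640/0.5% Albumax for 48 h at 37 C, 5% CO2. Growth inhibition was scored as reduced luminescence.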

[14] = molecular target: Thioredoxin reductase 1, cytoplasmic (Rattus norvegicus) (UniProt O89049); experiment: qHTS Assay for Substrates of Mammalian Selenoprotein Thioredoxin Reductase 1 (TrxR1) (AID 488772);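 further: NADPH fluorescence in the first read after selenite addition and not the 8 min delta; series mostly up to about 57 µM; a drop in NADPH fluorescence below the no-compound background marks a TrxR1 substrate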
Summary of the method: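 Quantitative HTS in Tris-HCl buffer at pH 7.5 with EDTA and Tween-20, using rat TrxR1, 400 uM NADPH and 400 uM selenite (final). A fall in initial NADPH fluorescence relative to background marked substrate behaviour.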

[15] = molecular target: M-phase phosphoprotein 8 (Homo sapiens) (UniProt Q99549); experiment: qHTS Validation Assay for Inhibitors for MPP8 Chromodomain Interactions with Methylated Histone Tails (AID 488949); further: nearly all actives have a fitted effect of over 55% in size; further: potency means the concentration at half of the fitted maximal effect
Sequence of M-phase phosphoprotein 8 (Homo sapiens) (Q99549 whole entry, looked up): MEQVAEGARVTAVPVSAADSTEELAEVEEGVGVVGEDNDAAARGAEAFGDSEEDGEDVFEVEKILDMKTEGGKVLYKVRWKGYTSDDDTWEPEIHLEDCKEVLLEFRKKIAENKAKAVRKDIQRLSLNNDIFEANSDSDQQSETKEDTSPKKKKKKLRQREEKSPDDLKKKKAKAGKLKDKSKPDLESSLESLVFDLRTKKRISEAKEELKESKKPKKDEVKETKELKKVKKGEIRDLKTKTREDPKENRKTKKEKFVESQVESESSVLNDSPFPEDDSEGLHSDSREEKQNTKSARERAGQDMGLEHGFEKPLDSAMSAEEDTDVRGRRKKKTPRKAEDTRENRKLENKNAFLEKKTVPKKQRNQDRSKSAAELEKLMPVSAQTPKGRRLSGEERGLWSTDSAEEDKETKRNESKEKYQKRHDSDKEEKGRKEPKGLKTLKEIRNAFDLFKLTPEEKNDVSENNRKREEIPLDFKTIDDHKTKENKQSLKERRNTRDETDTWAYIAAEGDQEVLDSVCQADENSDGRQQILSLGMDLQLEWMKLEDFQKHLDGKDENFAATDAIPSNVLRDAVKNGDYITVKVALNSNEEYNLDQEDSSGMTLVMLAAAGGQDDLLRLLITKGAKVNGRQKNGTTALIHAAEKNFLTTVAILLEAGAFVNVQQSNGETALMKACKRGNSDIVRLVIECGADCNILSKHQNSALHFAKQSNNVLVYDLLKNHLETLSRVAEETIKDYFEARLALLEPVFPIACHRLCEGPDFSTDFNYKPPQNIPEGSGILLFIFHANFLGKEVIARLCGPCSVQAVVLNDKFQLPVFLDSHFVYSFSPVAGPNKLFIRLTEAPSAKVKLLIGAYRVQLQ
Summary of the method: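 MPP8 (50 nM) was pre-bound to 50 nM biotinylated H3(1-18)K9me3 peptide in PBS pH 7.4 with 0.01% Tween-20. Compounds were then added for 30 min at room temperature, and complex disruption was read by AlphaScreen with streptavidin donor and nickel-chelate acceptor beads.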

[16] = molecular target: Thioredoxin reductase 1, cytoplasmic (Rattus norvegicus) (UniProt O89049); experiment: qHTS Assay for Inhibitors of Mammalian Selenoprotein Thioredoxin Reductase 1 (TrxR1) (AID 488773); conditions: Potency: inhibition;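 further: drop in NADPH fluorescence over an 8 min run after selenite addition; series mostly up to about 57 µM; nearly all actives have a fitted effect of over 40% in size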
Summary of the method: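 Steps: enzyme (90 nM) plus NADPH (400 uM final), 5 min at ~22 deg C; compound added, 15 min; selenite (400 uM final) added; fluorescence followed for 8 min. Concentration-response curves derived from the normalized delta values.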

[17] = molecular target: Flap endonuclease 1 (Homo sapiens) (UniProt P39748); experiment: qHTS Validation Assay for the Inhibitors of Human Flap endonuclease 1 (FEN1) (AID 488816)
Sequence of Flap endonuclease 1 (Homo sapiens) (P39748 whole entry, looked up): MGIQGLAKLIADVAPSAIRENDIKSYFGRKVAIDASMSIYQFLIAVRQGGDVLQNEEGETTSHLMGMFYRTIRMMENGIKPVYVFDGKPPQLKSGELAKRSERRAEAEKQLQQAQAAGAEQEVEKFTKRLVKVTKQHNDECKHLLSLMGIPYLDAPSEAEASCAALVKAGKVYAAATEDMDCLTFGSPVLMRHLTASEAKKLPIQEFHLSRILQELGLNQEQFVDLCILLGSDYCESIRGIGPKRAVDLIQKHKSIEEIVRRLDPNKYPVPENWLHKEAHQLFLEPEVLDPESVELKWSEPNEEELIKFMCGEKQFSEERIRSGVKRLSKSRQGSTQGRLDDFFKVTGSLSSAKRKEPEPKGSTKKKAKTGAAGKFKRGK
Summary of the method: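 FEN1, dispensed as a 10 nM reagent, was preincubated with pin-transferred compounds for 15 min at room temperature before substrate was added (50 nM final). Plates were read at 0 and 15 min, and a four-parameter Hill equation was fitted to the concentration-response data.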

[18] = molecular target: Chromobox protein homolog 1 (Homo sapiens) (UniProt P83916); experiment: qHTS Validation Assay for Inhibitors of HP1-beta Chromodomain Interactions with Methylated Histone Tails (AID 488953);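 further: loss of AlphaScreen luminescence from HP1-beta binding biotinylated H3K9me3 peptide; series mostly up to about 110 µM; nearly all actives have a fitted effect of over 50% in size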
Sequence of Chromobox protein homolog 1 (Homo sapiens) (P83916 whole entry, looked up): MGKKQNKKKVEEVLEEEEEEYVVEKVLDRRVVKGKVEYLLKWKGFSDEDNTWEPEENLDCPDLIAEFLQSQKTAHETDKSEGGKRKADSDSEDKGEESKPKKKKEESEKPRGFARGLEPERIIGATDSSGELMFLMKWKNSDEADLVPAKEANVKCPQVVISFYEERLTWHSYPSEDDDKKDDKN
Summary of the method: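 HP1-beta (50 nM) was preincubated 30 min at room temperature with biotinylated H3(1-18)K9me3 peptide (50 nM) in PBS pH 7.4, 0.01% Tween-20, then with compounds 30 min. AlphaScreen signal was read after streptavidin donor/nickel chelate acceptor beads (10 ug/mL final).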

[19] = Validation screen for small molecules that induce DNA re-replication in MCF 10A normal breast cells (AID 463097); further: nearly all actives have a fitted effect of over 60% in size
Summary of the method: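 MCF 10A cells exposed to compound 48 hr at 37 C, 5% CO2, then Hoechst-stained 40 min. Laser-scanning imaging of nuclear DNA content (405 nm ex, 500-530 nm em); re-replication scored as rise in nuclei with elevated fluorescence intensity.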

Measured: Potency

NC(=O)CI
active: [11] 19 µM | [15] 8.91 µM
not listed: [16] | [17] | [18] | [19]
inactive: all other assays above

CCCn1c(=O)c2[nH]c(C3CCCC3)nc2n(CCCOC(=O)c2ccc(S(=O)(=O)F)cc2)c1=O
not listed: [6] | [9] | [11] | [12] | [19]
inactive: all other assays above

N[C@@H](Cn1ccc(=O)[nH]c1=O)C(=O)O
not listed: [5] | [6] | [12] | [13] | [19]
inactive: all other assays above

N=C(N)c1ccc(CS(=O)(=O)F)cc1
not listed: [5] | [7] | [12] | [13] | [17] | [19]
inactive: all other assays above

C[C@H](N)CN1CCc2ccc(Br)cc21
not listed: [5] | [6] | [9] | [11] | [17] | [18]
inactive: all other assays above

C[C@H](N)Cc1cccc(C(F)(F)F)c1
not listed: [5] | [6] | [7] | [12] | [13] | [16] | [18] | [19]
inactive: all other assays above

COc1ccc2c(c1O)-c1cccc3c1[C@@H](C2)N(C)CC3
not listed: [5] | [9] | [11] | [12] | [13] | [15] | [18] | [19]
inactive: all other assays above

CCCN1CCC[C@@H](c2cccc(O)c2)C1
not listed: [5] | [6] | [7] | [12] | [13] | [14] | [17] | [19]
inactive: all other assays above
